In PubChem BioAssay:
For part of these data: Entries with a potency or affinity are not part of this list. Active and inactive are the calls of the source. Unless noted, how the calls were made is not given here.

Tests used:
[1] = antimalarial activity against Dd2 strain (AID 2302;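 active means growth inhibition above 50% at the single 2 µM test dose, taken to imply half-maximal potency below 2 µM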;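 further: 0% = DMSO untreated growth and 100% = chloroquine plus artemisinin killed control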); conditions: P. falciparum Dd2 in RBCs, LDH growth readout, 72 h; at 2 µM; hits give high values
[2] = human hepatoma cell viability loss – ATP luminescence, cytotoxicity control for P. falciparum antimalarial project, primary screen (AID 2303;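 active means inhibition above 50%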;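 further: 0% = DMSO wells and 100% = digitonin-killed cells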); conditions: HepG2 viability, 24-48 h, at 10 µM, hits give high values
[3] = target: L-lactate dehydrogenase (Plasmodium falciparum (isolate CDC / Honduras)) (UniProt Q27743); assay: PfLDH activity inhibition – cell lysate, 3D7 strain, counter-screen for P. falciparum growth inhibition project (AID 2304);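 further: 0% = vehicle and 100% = reference inhibitor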; conditions: P. falciparum 3D7 crude extract, LDH APAD/NBT absorbance; at 2 µM; hits give high values
[4] = inhibition of 3D7 malaria parasite growth – strain 3D7 (AID 2306);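 further: 0% = DMSO wells and 100% = chloroquine plus artemisinin control wells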; conditions: P. falciparum 3D7 erythrocytic growth, LDH absorbance, 72 h; at 2 µM; hits give high values
[5] = target: Calcium-dependent protein kinase 1 (Plasmodium falciparum (isolate 3D7)) (UniProt P62344); assay: PfCDPK1 kinase inhibitors, biochemical, TCAMS library (AID 1159585; cut-off not given, nearly all actives have IC50 up to about 0.98 µM;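 further: inhibitors leave more ATP so luminescence rises with inhibition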); conditions: recombinant PfCDPK1, Kinase-Glo ATP depletion luminescence
[6] = target: Plasmodium falciparum protein kinase 6 (PK6, PF3D7_1337100) (UniProt Q8IDW1); assay: PfPK6 kinase inhibitors, biochemical, TCAMS library (AID 1159586); conditions: recombinant PfPK6, Kinase-Glo ATP depletion luminescence
[7] = target: Protein kinase 7 (PK7), Plasmodium falciparum 3D7 (PF3D7_0213400) (UniProt Q7YTF7); assay: inhibition of Plasmodium PK7 catalytic activity – biochemical, TCAMS antimalarial set, Kinase-Glo luminescence (AID 1159587); conditions: recombinant PfPK7, Kinase-Glo ATP depletion luminescence
[8] = target: Calcium-dependent protein kinase 4 (Plasmodium falciparum (isolate 3D7)) (UniProt Q8IBS5); assay: PfCDPK4 kinase inhibitors, biochemical, TCAMS library (AID 1159588; cut-off not given, nearly all actives have IC50 up to about 0.91 µM); conditions: recombinant PfCDPK4, Kinase-Glo ATP depletion luminescence
Chain of Calcium-dependent protein kinase 4 (Plasmodium falciparum (isolate 3D7)) (Q8IBS5 whole entry, looked up): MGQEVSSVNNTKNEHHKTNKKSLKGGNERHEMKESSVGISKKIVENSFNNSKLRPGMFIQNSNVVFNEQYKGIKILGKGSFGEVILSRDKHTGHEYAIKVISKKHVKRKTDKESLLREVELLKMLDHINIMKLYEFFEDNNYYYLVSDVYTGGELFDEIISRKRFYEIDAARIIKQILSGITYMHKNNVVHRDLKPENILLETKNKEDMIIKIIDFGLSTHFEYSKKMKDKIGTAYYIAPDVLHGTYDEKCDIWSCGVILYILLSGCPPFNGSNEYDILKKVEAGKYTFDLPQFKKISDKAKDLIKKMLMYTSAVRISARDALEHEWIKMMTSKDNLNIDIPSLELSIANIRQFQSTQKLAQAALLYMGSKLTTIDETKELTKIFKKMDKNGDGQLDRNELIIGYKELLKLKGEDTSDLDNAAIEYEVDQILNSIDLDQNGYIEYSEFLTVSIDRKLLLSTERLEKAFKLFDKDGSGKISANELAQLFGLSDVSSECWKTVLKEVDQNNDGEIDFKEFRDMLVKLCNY

Chain of Calcium-dependent protein kinase 1 (Plasmodium falciparum (isolate 3D7)) (P62344 whole entry, looked up): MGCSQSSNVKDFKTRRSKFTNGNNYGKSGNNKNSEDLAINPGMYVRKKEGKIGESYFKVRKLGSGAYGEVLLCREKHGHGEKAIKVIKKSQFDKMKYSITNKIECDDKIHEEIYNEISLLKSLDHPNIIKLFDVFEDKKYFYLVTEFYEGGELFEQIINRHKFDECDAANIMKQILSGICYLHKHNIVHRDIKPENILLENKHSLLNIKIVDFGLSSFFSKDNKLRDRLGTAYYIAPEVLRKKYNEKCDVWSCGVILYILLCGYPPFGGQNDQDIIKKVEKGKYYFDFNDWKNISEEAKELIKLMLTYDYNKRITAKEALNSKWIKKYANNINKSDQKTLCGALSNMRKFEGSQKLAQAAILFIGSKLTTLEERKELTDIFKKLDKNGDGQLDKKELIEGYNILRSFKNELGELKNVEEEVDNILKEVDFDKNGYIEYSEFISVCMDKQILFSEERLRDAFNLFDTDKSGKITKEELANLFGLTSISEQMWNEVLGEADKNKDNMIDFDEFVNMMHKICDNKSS
Chain of Plasmodium falciparum protein kinase 6 (PK6, PF3D7_1337100) (Q8IDW1 1-305): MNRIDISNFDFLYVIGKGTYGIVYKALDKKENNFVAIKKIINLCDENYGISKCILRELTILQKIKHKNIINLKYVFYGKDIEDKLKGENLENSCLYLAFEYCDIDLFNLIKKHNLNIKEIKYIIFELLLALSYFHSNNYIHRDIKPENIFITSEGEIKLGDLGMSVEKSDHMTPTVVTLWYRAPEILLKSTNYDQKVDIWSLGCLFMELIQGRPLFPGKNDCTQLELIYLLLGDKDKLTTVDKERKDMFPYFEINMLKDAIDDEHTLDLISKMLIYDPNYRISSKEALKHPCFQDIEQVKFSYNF
Chain of L-lactate dehydrogenase (Plasmodium falciparum (isolate CDC / Honduras)) (Q27743 whole entry, looked up): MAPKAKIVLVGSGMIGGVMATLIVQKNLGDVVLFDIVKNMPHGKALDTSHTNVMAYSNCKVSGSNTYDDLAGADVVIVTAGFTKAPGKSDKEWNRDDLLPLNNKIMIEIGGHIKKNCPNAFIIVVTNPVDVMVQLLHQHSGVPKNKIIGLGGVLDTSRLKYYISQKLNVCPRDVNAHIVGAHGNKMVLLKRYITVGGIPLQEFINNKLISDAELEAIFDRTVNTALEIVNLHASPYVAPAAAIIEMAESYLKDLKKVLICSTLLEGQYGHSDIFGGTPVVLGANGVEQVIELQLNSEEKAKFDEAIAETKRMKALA
Chain of Protein kinase 7 (PK7), Plasmodium falciparum 3D7 (PF3D7_0213400) (Q7YTF7 1-343): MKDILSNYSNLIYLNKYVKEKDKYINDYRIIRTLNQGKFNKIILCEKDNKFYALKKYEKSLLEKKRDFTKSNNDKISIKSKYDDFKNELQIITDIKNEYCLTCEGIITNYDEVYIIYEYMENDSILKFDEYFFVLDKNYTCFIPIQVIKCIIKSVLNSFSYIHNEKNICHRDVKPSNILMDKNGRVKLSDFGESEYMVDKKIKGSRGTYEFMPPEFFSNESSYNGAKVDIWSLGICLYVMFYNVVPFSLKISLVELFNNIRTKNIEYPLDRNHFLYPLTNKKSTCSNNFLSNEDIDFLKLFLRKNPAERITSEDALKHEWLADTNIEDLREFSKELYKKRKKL

O=C(Nc1ccc(C(F)(F)F)cc1)c1ccc(NCCCN2CCCCCC2)c([N+](=O)[O-])c1
active: growth inhibition [1] 98% | growth inhibition [4] 102%
inactive: inhibition [2] 42% | inhibition [3] -5% | outcome [5] | outcome [6] | outcome [7] | outcome [8]

COc1c(O)cc2oc(-c3ccc(O)cc3)cc(=O)c2c1O
active: growth inhibition [4] 96%
inactive: growth inhibition [1] 0% | inhibition [2] 6% | inhibition [3] -1% | outcome [5] | outcome [6] | outcome [7] | outcome [8]

Cc1cccc2[nH]c(-c3ccc(-c4cccc(NC(=O)C(C)CN(C)C)c4)s3)nc12 (configuration not stated)
active: growth inhibition [1] 69% | growth inhibition [4] 92%
inactive: inhibition [2] 12% | inhibition [3] 0% | outcome [5] | outcome [6] | outcome [7] | outcome [8]

Cc1ccc(C2(CN3CCC(NC(=O)c4ccn[nH]4)CC3)CCCCC2)cc1
inactive: inhibition [2] -6% | inhibition [3] -3% | outcome [5] | outcome [6] | outcome [7] | outcome [8]
active: growth inhibition [1] 96% | growth inhibition [4] 97%

N#Cc1cc(C(=O)c2cc(Br)ccc2O)cn(C2CCCCC2)c1=O
active: growth inhibition [4] 89%
inactive: growth inhibition [1] 9% | inhibition [2] 3% | inhibition [3] 3% | outcome [5] | outcome [6] | outcome [7] | outcome [8]

CN(CCCc1c[nH]c2ccccc12)CCC1CCC(NC(=O)/C=C/c2ccc(Cl)c(Cl)c2)CC1 (configuration not stated)
inactive: inhibition [2] 38% | inhibition [3] -3% | outcome [5] | outcome [6] | outcome [7] | outcome [8]
active: growth inhibition [1] 63% | growth inhibition [4] 99%

CC(C)CCNC(=O)C1Cc2c([nH]c3cc(Cl)ccc23)C2(CCN(CCc3ccccc3)CC2)N1 (configuration not stated)
inactive: inhibition [2] 17% | inhibition [3] 5% | outcome [5] | outcome [6] | outcome [7] | outcome [8]
active: growth inhibition [1] 55% | growth inhibition [4] 103%

COC(=O)C(C)NCC(=O)c1ccccc1 (configuration not stated)
active: growth inhibition [4] 97%
inactive: growth inhibition [1] 23% | inhibition [2] 5% | inhibition [3] 4% | outcome [5] | outcome [6] | outcome [7] | outcome [8]

O=S1N=C(NCCCN(Cc2cccs2)c2ccccn2)C(NCc2ccccc2)=N1 (configuration not stated)
active: growth inhibition [4] 92%
inactive: growth inhibition [1] 25% | inhibition [2] 10% | inhibition [3] 0% | outcome [5] | outcome [6] | outcome [7] | outcome [8]

CN1CCN(Cc2ccc(-c3cccc(-c4nc5ccccc5[nH]4)c3)cc2)CC1
active: growth inhibition [4] 93%
inactive: growth inhibition [1] 6% | inhibition [2] 21% | inhibition [3] 3% | outcome [5] | outcome [6] | outcome [7] | outcome [8]

Cc1ccc(C(NC(=O)C2CCCCC2)c2ccc3cccnc3c2O)cc1 (configuration not stated)
inactive: inhibition [3] 2% | outcome [5] | outcome [6] | outcome [7] | outcome [8]
active: growth inhibition [1] 59% | inhibition [2] 69% | growth inhibition [4] 91%

Cc1cc(-c2ccc(CNCCc3cccs3)cc2)ccc1S(=O)(=O)NCc1ccccc1
active: growth inhibition [4] 94%
inactive: growth inhibition [1] -2% | inhibition [2] 28% | inhibition [3] 3% | outcome [5] | outcome [6] | outcome [7] | outcome [8]

NCc1ccc(CNCc2cccc(-c3cccc(-c4nc5ccc(F)cc5[nH]4)c3)c2)cc1
inactive: growth inhibition [1] 34% | inhibition [2] 15% | inhibition [3] -2% | outcome [5] | outcome [6] | outcome [7] | outcome [8]
active: growth inhibition [4] 101%

Cc1c(CNCCCNc2nc3ccccc3[nH]2)sc(C(F)F)c1Br
inactive: growth inhibition [1] 5% | inhibition [2] 9% | inhibition [3] 2% | outcome [5] | outcome [6] | outcome [7] | outcome [8]
active: growth inhibition [4] 102%

CCCCNC(=O)[C@H](Cc1ccccc1)NC(=O)c1ccc(O)c(-c2ccc(Cl)c(Cl)c2)c1
active: growth inhibition [1] 97% | growth inhibition [4] 98%
inactive: inhibition [2] -8% | inhibition [3] 3% | outcome [5] | outcome [6] | outcome [7] | outcome [8]

CN(CCN)Cc1cccc(-c2cccc(-c3nc4ccc(C(F)(F)F)cc4[nH]3)c2)c1
inactive: inhibition [2] 22% | inhibition [3] 0% | outcome [5] | outcome [6] | outcome [7] | outcome [8]
active: growth inhibition [1] 98% | growth inhibition [4] 99%

N#Cc1ccc2c(c1)CCN(CCC1CCC(NC(=O)c3cc4ccccc4[nH]3)CC1)CC2 (configuration not stated)
inactive: growth inhibition [1] 25% | inhibition [2] 17% | inhibition [3] -1% | outcome [5] | outcome [6] | outcome [7] | outcome [8]
active: growth inhibition [4] 89%

COc1ccc(N2CCN(CCCCNC(=O)c3ccc(NC(=O)c4cc(C(F)(F)F)cc(C(F)(F)F)c4)cc3)CC2)c(OC)c1
inactive: inhibition [2] 30% | inhibition [3] 2% | outcome [5] | outcome [6] | outcome [7] | outcome [8]
active: growth inhibition [1] 99% | growth inhibition [4] 100%

O=C(Nc1ccc(-c2ccccc2)cc1)Nc1cccc(OCCN2CCCC2)c1
active: growth inhibition [4] 94%
inactive: growth inhibition [1] 14% | inhibition [2] 11% | inhibition [3] -2% | outcome [5] | outcome [6] | outcome [7] | outcome [8]

COc1ccc(NC(=O)NC2CCN(c3ccnc4ccccc34)C2)cc1 (configuration not stated)
active: growth inhibition [4] 94%
inactive: growth inhibition [1] -1% | inhibition [2] 3% | inhibition [3] 2% | outcome [5] | outcome [6] | outcome [7] | outcome [8]

CCCCCCn1c(Sc2ccc(C#N)c([N+](=O)[O-])c2)nnc1-c1cccc(Cl)c1
inactive: inhibition [2] 17% | inhibition [3] 1% | outcome [5] | outcome [6] | outcome [7] | outcome [8]
active: growth inhibition [1] 90% | growth inhibition [4] 96%

Cc1ccc(NC(=O)NC2CCN(CCCCCNC(=O)[C@@H]3C[C@H]3c3ccc(Cl)c(Cl)c3)CC2)cc1
inactive: growth inhibition [1] 19% | inhibition [2] 35% | inhibition [3] 1% | outcome [5] | outcome [6] | outcome [7] | outcome [8]
active: growth inhibition [4] 101%

O=C(CN1CCN(S(=O)(=O)C=Cc2ccccc2)CC1)Nc1cc(C(F)(F)F)ccc1Cl
inactive: inhibition [2] 23% | inhibition [3] 5% | outcome [5] | outcome [6] | outcome [7] | outcome [8]
active: growth inhibition [1] 63% | growth inhibition [4] 96%

Cc1ccc(Cl)cc1N1CCN(CCCNC(=O)C2CCN(c3nc4ccccc4[nH]3)CC2)CC1
active: growth inhibition [4] 88%
inactive: growth inhibition [1] -3% | inhibition [2] 41% | inhibition [3] -1% | outcome [5] | outcome [6] | outcome [7] | outcome [8]

Cc1cc(N(CCCN(C)C)Cc2cc(F)cc(F)c2)nc(Nc2ccc(Cl)cc2)n1
inactive: inhibition [2] 37% | inhibition [3] -2% | outcome [5] | outcome [6] | outcome [7] | outcome [8]
active: growth inhibition [1] 97% | growth inhibition [4] 99%

CCOC(=O)c1ccc(OCCOc2ccccc2)cc1
inactive: growth inhibition [1] -3% | inhibition [3] -1% | outcome [5] | outcome [6] | outcome [7] | outcome [8]
active: inhibition [2] 63% | growth inhibition [4] 99%

COc1cc(C(=O)N2CC[C@@H](CCN3CCC4(CC3)CN(S(C)(=O)=O)c3ccccc34)C[C@H]2Cc2ccc(Cl)c(Cl)c2)cc(OC)c1OC
inactive: inhibition [2] 29% | inhibition [3] 4% | outcome [5] | outcome [6] | outcome [7] | outcome [8]
active: growth inhibition [1] 99% | growth inhibition [4] 101%

O=C(C=Cc1ccc(Cl)c(Cl)c1)NCCCCCN1CCCC(CCCNS(=O)(=O)c2cccc(C(F)(F)F)c2)C1 (configuration not stated)
inactive: growth inhibition [1] 33% | inhibition [3] -3% | outcome [5] | outcome [6] | outcome [7] | outcome [8]
active: inhibition [2] 81% | growth inhibition [4] 94%

O=S(=O)(NCCN1CCCC1)c1ccc(-c2ccc(CNCc3ccc(F)cc3)cc2)s1
active: growth inhibition [4] 101%
inactive: growth inhibition [1] 44% | inhibition [2] 42% | inhibition [3] 6% | outcome [5] | outcome [6] | outcome [7] | outcome [8]

CCCCCCN1CCC(CNCc2cccc(Cl)c2)CC1
active: growth inhibition [4] 85%
inactive: growth inhibition [1] 13% | inhibition [2] 8% | inhibition [3] 1% | outcome [5] | outcome [6] | outcome [7] | outcome [8]

CCOc1ccccc1NC(=O)C(Sc1nc(C)cc(C)c1C#N)c1ccccc1 (configuration not stated)
active: growth inhibition [1] 98% | growth inhibition [4] 99%
inactive: inhibition [2] -1% | inhibition [3] -3% | outcome [5] | outcome [6] | outcome [7] | outcome [8]

CC1(C)N=C(N)N=C(N)N1OCCCOc1cccc(Cl)c1
inactive: inhibition [3] -4% | outcome [5] | outcome [6] | outcome [7] | outcome [8]
active: growth inhibition [1] 95% | inhibition [2] 65% | growth inhibition [4] 95%

Cc1ccc(CCC(C)NCC(O)c2cccc(C(F)(F)F)c2)cc1 (configuration not stated)
inactive: inhibition [2] -17% | inhibition [3] 4% | outcome [5] | outcome [6] | outcome [7] | outcome [8]
active: growth inhibition [1] 98% | growth inhibition [4] 99%

CC(C)Nc1cc(C(=O)N[C@@H](Cc2ccccc2)[C@H](O)CNC2CCCCC2)cc(N2CCCCS2(=O)=O)c1
active: growth inhibition [1] 98% | growth inhibition [4] 98%
inactive: inhibition [2] 9% | inhibition [3] 4% | outcome [5] | outcome [6] | outcome [7] | outcome [8]

COc1nc2c(N3CCN(CCNCc4ccc5c(n4)NC(=O)CO5)CC3)ccnc2cc1F
active: growth inhibition [4] 101%
inactive: growth inhibition [1] 9% | inhibition [2] 18% | inhibition [3] -2% | outcome [5] | outcome [6] | outcome [7] | outcome [8]

CCCNC(=O)Nc1cc2cc(-c3cccc(CN4CCCCC4)c3)ccc2n2c(C)nnc12
inactive: inhibition [3] 0% | outcome [5] | outcome [6] | outcome [7] | outcome [8]
active: growth inhibition [1] 50% | inhibition [2] 60% | growth inhibition [4] 100%

CC1CN(Cc2csc(Nc3ccccc3)n2)CC(C)O1 (configuration not stated)
inactive: inhibition [2] 4% | inhibition [3] 0% | outcome [5] | outcome [6] | outcome [7] | outcome [8]
active: growth inhibition [1] 81% | growth inhibition [4] 91%

CCN(CC)CCN(Cc1ccc(-c2ccc(C(F)(F)F)cc2)nc1)C(=O)Cn1cc(Cc2cnn(C)c2)c(=O)n2nc(-c3ccccc3)cc12
active: growth inhibition [1] 95% | growth inhibition [4] 97%
inactive: inhibition [2] 35% | inhibition [3] -3% | outcome [5] | outcome [6] | outcome [7] | outcome [8]

COc1cccc(C2CCN(CCN3CCC(NC(=O)c4ccc(-c5ccc(C(F)(F)F)cc5)cc4)CC3)CC2)c1
inactive: inhibition [2] 46% | inhibition [3] -7% | outcome [5] | outcome [6] | outcome [7] | outcome [8]
active: growth inhibition [1] 99% | growth inhibition [4] 99%
